Rows were chosen to be rich in hits. Some 13% of all compounds tested hit in one or more screens of this group.
Pf growth 96h: P. falciparum growth inhibition at 96 hour, primary screen for plastid delayed-death inhibitors; P. falciparum luciferase reporter growth, 96 h; Potency, µM (top dose mostly 28.7 µM), without a hit: at the highest dose activity change, negative = inhibition, hits mostly inhibitors; 320,000 compounds, 6.9% hits; further: potency means the concentration at half of the fitted maximal effect
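Plates of compound plus infected erythrocytes (2% hematocrit, 0.05% parasitemia final) incubate 96 hours, 37 C, 5% CO2. Detection reagent added; reduced luminescence from the parasites' luciferase reporter flags inhibition.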
HCV inh: inhibitors of hepatitis C virus infection; 340,000 compounds, 3.4% hits; Huh7.5.1 HCVcc-Cre infection, luciferase reporter, 44 h; AID 651820; Potency, µM (series often up to 41.8 µM), for inactives: at the highest dose activity change, negative = inhibition, actives largely listed as inhibitors; further: potency means the concentration at half of the fitted maximal effect
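A cell-based infection assay in which seeded cells (1,000 per well) receive test compound after 4 h, are inoculated with HCVcc-Cre at approximately 0.5 moi, and are incubated 44 h before luminescence detection.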
Pf growth 48h: P. falciparum growth inhibition at 48 hours (one generation); P. falciparum luciferase growth in erythrocytes, 48 h; Potency, µM (titrated, usually from 28.7 µM), inactives show at the highest dose activity change, negative = inhibition, usual class: inhibitors; 310,000 compounds, 5.9% hits; AID 504832; further: potency means the concentration at half of the fitted maximal effect
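First compound was added to culture medium, then infected red cells at 0.1% parasitemia and 2% hematocrit (final). After incubation at 37 C under 5% CO2, luciferase detection reagent was dispensed and light output recorded.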
HCMV inh: blocks human cytomegalovirus replication; HFF cells, HCMV-luciferase reporter, 72 h; stronger effect = lower value; 410,000 compounds, 4.5% hits; AID 1259415; activity change, negative = inhibition, % at 57.5 µM; in the data active means activity change below about -60%; inconclusive means no clear call, values can overlap the other calls; inactive means above about -39%
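Compounds were evaluated in HFFs infected with an HCMV luciferase reporter virus (MOI 1 PFU/cell). Luciferase in lysates collected 72 h post infection served as the replication measure.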
Starred values were filed as active, the others as inactive; ? = inconclusive; / = not tested or not shown; ! = not active in a repeat. Unless noted, the call rests on the fitted dose curve; in most records, active means well fitted inhibition curve with a large enough effect; inconclusive means small, poorly fitted or top-dose-only effect, or another doubt; inactive means no such curve, though single readings can be large or run the other way. On the % scale 0 is the no-effect control and ±100 the full control effect.

SMILES	Pf growth 96h	HCV inh	Pf growth 48h	HCMV inh
CN1CCN(CC(=O)Nc2nc3c(s2)CCCC3)CC1	25%	-7%	15%	101
C[C@@H]1COc2cccc(NCCCN3CCOCC3)c2S(=O)(=O)N1	/	/	/	-5
C1CCC(C(CC2CCCCN2)C2CCCCC2)CC1 (centres undefined)	4.1µM*	?	3.7µM*	-99*!
Cc1ccc2c(c1)N(C(=O)NCc1ccccc1)CCO2	/	/	/	-1
Cc1cc(Nc2ccc(Cl)cc2)nc(N)n1	2.6µM*	-5%	?	51
Cc1cccc(N2CCN(C(=O)CNC(=O)c3cccc([N+](=O)[O-])c3)CC2)c1C	?	11µM*	-13%	-64*
COc1ccc(NC(=O)Cn2cc(C(=O)c3ccc(C)c(C)c3)c(=O)c3cc(OC)ccc32)cc1	/	/	/	0
COc1ccc(C)c2sc(NC(=O)c3ccc(S(=O)(=O)N(C)C)cc3)nc12	/	/	/	3
COc1ccc([C@H]2CC(=O)C=C(c3cc(C)ccc3OC)C2)cc1	?	7.9µM*	0%	-1
COc1cc(OC)c(OC)cc1/C=C/c1nc2cc3ccccc3cc2c(=O)n1-c1ccccc1Br	/	/	/	25
C/C=C/c1ccc(OCCCNC(C)CC)c(OC)c1 (centres undefined)	6%	-17%	/	-10
COc1cc2c(cc1OC)CN(C(=O)CCN1C(=O)C3CCCCC3C1=O)CC2 (centres undefined)	0%	14%	-5%	0
CCCCNC(=O)c1nc(-c2cc3ccccc3[nH]2)oc1-c1ccccc1	/	/	/	-37
Cc1cccc(N2CCN(S(=O)(=O)c3ccc4c(c3)CCCN4C(=O)C3CCC3)CC2)c1C	-1%	14µM*	?	?
CCOC(=O)C1=C(C)N(C)C(=S)NC1c1ccccc1Cl (centres undefined)	?	18%	0%	-17
COC(=O)CN1C(=O)[C@H]2[C@@H](c3ccc(C)o3)N3C(=O)CN(Cc4ccccc4)C(=O)[C@@]3(C)[C@H]2C1=O	48%	13%	17%	-83*
CC1(C(=O)O)COC(c2ccc(Cl)cc2)OC1 (centres undefined)	7%	9%	2.9µM*	0
CC(=O)N1CCc2c(sc3c2c(=O)n(-c2ccccc2)c(=O)n3CC(=O)NCC2CCCO2)C1 (centres undefined)	?	14%	3%	40
Cc1ccnc(NC(=O)c2cccc(OC(F)F)c2)n1	97%	17%	96%	-30
CC(=C1SC(=S)NC1=O)c1ccc(Cl)c(O)c1	/	/	/	23
Cc1ccc2c(c1)-c1cc(C)nn1C(c1ccc3c(c1)OCO3)N2 (centres undefined)	?	14µM*	-22%	11
CCOC(=O)c1c(C)n(-c2ccc(C)cc2)c2ccc(OCC(O)CNCCCO)cc12 (centres undefined)	116%	?	?	-75*
COc1ccc(-c2cc(C(=O)Oc3ccc(C#N)cc3)no2)cc1	/	/	/	13
COc1cccc(C(=O)Nc2c(C(=O)NC(C)(C)C)oc3ccccc23)c1	/	/	/	-15
Cc1cccc(N2CCN(CC(O)COc3ccccc3)CC2)c1 (centres undefined)	/	26%	/	81
SMILES	Pf growth 96h	HCV inh	Pf growth 48h	HCMV inh
CCc1cccc(C)c1NC(=S)NCc1ccc2c(c1)cc(C)n2C	6.6µM*	?	?	-91*
Cc1ccccc1C(=O)Nc1nnc(S(=O)(=O)N(C)Cc2ccc(Cl)cc2)s1	/	/	/	0
COc1ccc(OC)c(-n2nnnc2SCC(=O)Nc2ccc3c(c2)OCCO3)c1	10µM*	?	31%	1
CCOC(=O)c1cc2c(=O)n3ccccc3nc2n(C(C)C)c1=NC(=O)c1c(-c2c(F)cccc2Cl)noc1C	?	2µM*	3.7µM*	-90*!
COc1ccc(OC)c(NC(=O)c2cc3n(n2)C(C(F)(F)F)CC(c2ccc4c(c2)OCO4)N3)c1 (centres undefined)	/	32µM*	4%	-29
Cc1ccc(S(=O)(=O)c2nc(S(C)(=O)=O)sc2N(C)Cc2ccccc2)cc1	/	/	/	-35
CCSC1=NC2(CCN(C(=O)NC3CCCCC3)CC2)N=C1c1ccc(Cl)cc1	/	/	/	5
Oc1ccc(-c2nc(-c3ccccc3)c(-c3ccc(Br)cc3)[nH]2)cc1	/	/	/	-63*

Source: PubChem BioAssay (National Center for Advancing Translational Sciences (NCATS))
